Measured values published in PubChem BioAssay (NCATS).
Values joined by “and” are separate entries in the source; they are usually repeats but may differ in a detail not shown here. Equal values may be shown once. Results filed as inconclusive are left out. Active and inactive are the calls of the source. The call rests on the fitted dose curve; in most records, active means well fitted curve in the direction sought with a large enough effect; inconclusive means small, poorly fitted or top-dose-only effect, or another doubt; inactive means no such curve, though single readings can be large; an effect the other way counts as inactive or inconclusive.

How the values were obtained:
KB-3-1 = assay: Cytotoxic Profiling of Annotated Libraries Using Quantitative High-Throughput Screening (AID 1296008); conditions: Five cell lines viability, CellTiter-Glo ATP luminescence, 48-72 h; max response: stronger effect = lower value; further: nearly all actives have a fitted effect of over 60% in size; further: potency means the concentration at half of the fitted maximal effect; on max response: on the % scale 0 is the no-effect control and ±100 the full control effect
In short: (§1)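 Compounds were pin-transferred onto cells and incubated 48 or 72 hr at 37 degree Celsius, 95% humidity. CellTiter-Glo was added, plates sat 10 min at room temperature, then ATP-coupled luminescence was imaged as the viability read-out.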

NIH3T3 [1] = assay: as above; conditions: Five cell lines viability, CellTiter-Glo ATP luminescence, 48-72 h; max response: stronger effect = lower value
In short: as §1

NIH3T3 [2] = assay: qHTS assay to identify novel small-molecules to repurpose for Merkel cell carcinoma treatment (AID 1296009); conditions: MCC and control cell lines, CellTiter-Glo viability, 72 h; at 44.8 µM (top of the series) unless noted; further: nearly all actives have a fitted effect of over 60% in size
In short: (§2)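 qHTS format: cells treated with library compounds in DMSO across 8 (NPC) or 11 (MIPE) concentrations. Readout after 72 hr at 37 degree celsius was CellTiter-Glo luminescence.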

C33A = assay: Primary qHTS to identify gynecologic anti-cancer compounds using libraries of approved drugs and bioactive compounds (AID 1345084); conditions: Gynecologic cancer cell panel viability, ATPlite luminescence, 48 h; series mostly up to 57.5 µM; further: nearly all actives have a fitted effect of over 55% in size; further: potency means the concentration at half of the fitted maximal effect; on activity change, negative = cytotoxicity: on the % scale 0 is the no-effect control and ±100 the full control effect
In short: (§3)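 Cells, 1,000 per well, were allowed to settle for 16 h at 37 C before compound addition. Five concentrations were tested for 48 h, and viability was read by ATPlite luminescence after 15 min at room temperature.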

CAOV3 = assay: as above; conditions: Gynecologic cancer cell panel viability, ATPlite luminescence, 48 h; series mostly up to 57.5 µM
In short: as §3

Es-2 = assay: as above; conditions: Gynecologic cancer cell panel viability, ATPlite luminescence, 48 h; series mostly up to 57.5 µM
In short: as §3

HeLa = assay: as above; conditions: Gynecologic cancer cell panel viability, ATPlite luminescence, 48 h; series mostly up to 57.5 µM
In short: as §3

Hek293T [3] = assay: as above; conditions: Gynecologic cancer cell panel viability, ATPlite luminescence, 48 h, control line for the selectivity index; series mostly up to 57.5 µM
In short: as §3

JEG-3 = assay: as above; conditions: Gynecologic cancer cell panel viability, ATPlite luminescence, 48 h; series mostly up to 57.5 µM
In short: as §3

OV90 = assay: as above; conditions: Gynecologic cancer cell panel viability, ATPlite luminescence, 48 h; series mostly up to 57.5 µM
In short: as §3

CASKI = assay: as above; conditions: Gynecologic cancer cell panel viability, ATPlite luminescence, 48 h; series mostly up to 57.5 µM
In short: as §3

CRL-7250 = normal cell line; assay: qHTS assay to identify novel small-molecules to repurpose for Merkel cell carcinoma treatment (AID 1296009); conditions: MCC and control cell lines, CellTiter-Glo viability, 72 h; at 44.8 µM (top of the series) unless noted; further: nearly all actives have a fitted effect of over 60% in size
In short: as §2

HACAT = assay: as above; conditions: MCC and control cell lines, CellTiter-Glo viability, 72 h; at 44.8 µM (top of the series) unless noted
In short: as §2

HEK293T [4] = assay: as above; conditions: MCC and control cell lines, CellTiter-Glo viability, 72 h; at 44.8 µM (top of the series) unless noted
In short: as §2

COC1C(O)C(OC2CCC3(C=O)C(CCC4C3CCC3(C)C(C5=CC(=O)OC5)CCC43O)C2)OC(C)C1OC1OC(CO)C(O)C(O)C1O (stereo not drawn)
inactive: outcome (NIH3T3 [1]) | outcome (NIH3T3 [2]) inactive [at 17.4 µM]
active: Potency (KB-3-1) 485 nM | Potency (C33A) 501 nM | Potency (CAOV3) 2000 nM | Potency (Es-2) 891 nM | Potency (HeLa) 1260 nM | Potency (Hek293T [3]) 1000 nM | Potency (JEG-3) 2240 nM | Potency (OV90) 3550 nM

CCCSP(=O)(OCC)SCCC
inactive: Potency (C33A) | Potency (CASKI) | Potency (Es-2) | Potency (HeLa) | Potency (Hek293T [3]) | Potency (OV90)

C=C[C@H]1CN2CC[C@H]1C[C@@H]2[C@@H](O)c1ccnc2ccccc12
inactive: max response (KB-3-1) 5.41% and -18.8% | max response (NIH3T3 [1]) -3.21% | Potency (C33A) | Potency (CASKI) | Potency (Es-2) | Potency (HeLa) | Potency (Hek293T [3]) | Potency (JEG-3) | Potency (OV90)

O=C1C[C@@H]2OCC=C3CN4CC[C@]56c7ccccc7N1[C@H]5[C@H]2[C@H]3C[C@H]46
inactive: max response (NIH3T3 [1]) 3.86% | outcome (CRL-7250) | outcome (HACAT) | Potency (C33A) | Potency (CAOV3) | Potency (CASKI) | Potency (Es-2) | Potency (HeLa) | Potency (Hek293T [3]) | Potency (JEG-3) | Potency (OV90)

C=CC(C)(C)c1[nH]c2cccc3c2c1C[C@@H]1[C@@H]3[C@@H](OC(C)=O)[C@H](C)CN1C
inactive: outcome (NIH3T3 [1]) | outcome (HACAT) | outcome (HEK293T [4]) | Potency (C33A) | Potency (CAOV3) | Potency (CASKI) | Potency (Es-2) | Potency (HeLa) | Potency (Hek293T [3]) | Potency (JEG-3) | Potency (OV90)

COC1CC(OC2CCC3(C)C(=CCC4C3CCC3(C)C(C(C)OC5OC(COC6OC(CO)C(O)C(O)C6O)C(O)C(O)C5O)CCC43O)C2)OC(C)C1OC1OC(C)C(O)C(OC)C1O (stereo not drawn)
inactive: outcome (NIH3T3 [1]) | outcome (HACAT) inactive [at 9.27 µM] | outcome (NIH3T3 [2]) inactive [at 9.27 µM] | activity change, negative = cytotoxicity (C33A) 6.28% [at 11.6 µM] | activity change, negative = cytotoxicity (CAOV3) 3.88% [at 11.6 µM] | activity change, negative = cytotoxicity (CASKI) 4.6% [at 11.6 µM] | activity change, negative = cytotoxicity (Es-2) -3.02% [at 11.6 µM] | activity change, negative = cytotoxicity (HeLa) -1.19% [at 11.6 µM] | activity change, negative = cytotoxicity (Hek293T [3]) 5.95% [at 11.6 µM] | activity change, negative = cytotoxicity (JEG-3) -7.91% [at 11.6 µM] | activity change, negative = cytotoxicity (OV90) 0.938% [at 11.6 µM]

C[C@]12CC[C@@H](O)C[C@H]1CC[C@@H]1[C@@H]2CC[C@]2(C)C(=O)CC[C@@H]12
inactive: outcome (KB-3-1) | outcome (NIH3T3 [1]) | Potency (C33A) | Potency (CASKI) | Potency (Es-2) | Potency (HeLa) | Potency (Hek293T [3]) | Potency (JEG-3) | Potency (OV90)

CCc1[nH]c2ccc(OC)cc2c1CCN(C)C
inactive: max response (KB-3-1) -6.67% | outcome (NIH3T3 [1]) | Potency (C33A) | Potency (CAOV3) | Potency (CASKI) | Potency (Es-2) | Potency (HeLa) | Potency (Hek293T [3]) | Potency (JEG-3) | Potency (OV90)

CC(C)(C)c1cc(C(C)(C)C)c2c(c1)C(O)(C(F)(F)F)C(=O)O2 (stereo not drawn)
inactive: outcome (NIH3T3 [1]) | outcome (CRL-7250) | outcome (HACAT) | Potency (C33A) | Potency (CAOV3) | Potency (CASKI) | Potency (Es-2) | Potency (HeLa) | Potency (Hek293T [3]) | Potency (JEG-3) | Potency (OV90)

COc1cc2c(cc1OC)[C@@]13CCN4CC5=CCO[C@H]6CC(=O)N2[C@H]1[C@H]6[C@H]5C[C@H]43
inactive: max response (KB-3-1) 8.18% and 2.14% | max response (NIH3T3 [1]) 1.02% | Potency (C33A) | Potency (CAOV3) | Potency (CASKI) | Potency (Es-2) | Potency (HeLa) | Potency (Hek293T [3]) | Potency (JEG-3) | Potency (OV90)
